Results published in PubChem BioAssay AID720712 (NMMLSC, 2013).
Calls of active or inactive are those of the source.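 Rule for the calls: active = EC50 at most 10 µM with response changing by at least 30 points across doses, from an acceptable curve fit; inactive = the rest.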

Molecular target: Cell division control protein 42 homolog (Homo sapiens) (UniProt P60953)
Test: blockade of fluorescent GTP loading onto wildtype Cdc42 – biochemical, compound preincubation comparison, flow cytometry beads, Bodipy-FL-GTP, mechanism study for Ras-family GTPase inhibitor project, late-stage follow-up (AID 720712)
Settings: GST-Cdc42 beads, Bodipy-FL-GTP binding, EDTA, protocol B; series mostly up to 100 µM

Chain of Cell division control protein 42 homolog (Homo sapiens) (P60953 whole entry, looked up): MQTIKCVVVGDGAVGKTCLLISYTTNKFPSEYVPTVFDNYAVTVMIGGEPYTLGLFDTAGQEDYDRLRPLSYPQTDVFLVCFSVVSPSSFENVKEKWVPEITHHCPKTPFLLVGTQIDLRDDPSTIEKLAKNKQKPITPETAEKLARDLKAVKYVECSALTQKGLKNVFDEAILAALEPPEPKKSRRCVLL

Question: How did the outcome turn out when `CC1(C)Cc2c(sc(NC(=S)NC(=O)c3ccc(N=[N+]=[N-])cc3)c2C(=O)O)CO1` was run?
Answer: inactive

Question: For `CC1(C)Cc2c(sc(NC(=S)NC(=O)c3cccc(N=[N+]=[N-])c3)c2C(=O)O)CO1`, which outcome is on record?
Answer: inactive
